PubChem BioAssay (EPA / NIEHS)
Values joined by “and” are separate entries in the source; they are usually repeats but may differ in a detail not shown here. Equal entries are not always repeated. Records with an inconclusive call do not appear. Active and inactive are the calls of the source. Rule for the calls: active = hit-call score of the fitted dose curve at least 0.9, where 1 is the maximum; inconclusive = response in the unintended direction; inactive = score below 0.9.

Tests used:
[1] = STM_H9_NormalizedViability: Cytotoxicity Assessment at 120 hours in the Stemina devTOX quickPredict H9 human embryonic stem cell (hESC)-based Assay (AID 2283784)
Outline: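 Here, H9 cells received test compound with daily medium renewal. Each plate included methotrexate references (1uM, 5 nM), 0.1% DMSO and media blanks; CellTiter-Fluor RFU was normalized to DMSO.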

AR (gene 367) [2] = molecular target: AR (gene 367) (UniProt P10275); assay: ACEA_AR_antagonist_80hr: ACEA Biosciences xCELLigence Real-Time Cell Analysis on Androgen Receptor Antagonism for Proliferation (AID 2283787);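 note: 22Rv1 human prostate cancer cells with growth followed by electrical impedance; hits lower the impedance growth signal relative to DMSO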
AR (gene 367), sequence (P10275 whole entry, looked up): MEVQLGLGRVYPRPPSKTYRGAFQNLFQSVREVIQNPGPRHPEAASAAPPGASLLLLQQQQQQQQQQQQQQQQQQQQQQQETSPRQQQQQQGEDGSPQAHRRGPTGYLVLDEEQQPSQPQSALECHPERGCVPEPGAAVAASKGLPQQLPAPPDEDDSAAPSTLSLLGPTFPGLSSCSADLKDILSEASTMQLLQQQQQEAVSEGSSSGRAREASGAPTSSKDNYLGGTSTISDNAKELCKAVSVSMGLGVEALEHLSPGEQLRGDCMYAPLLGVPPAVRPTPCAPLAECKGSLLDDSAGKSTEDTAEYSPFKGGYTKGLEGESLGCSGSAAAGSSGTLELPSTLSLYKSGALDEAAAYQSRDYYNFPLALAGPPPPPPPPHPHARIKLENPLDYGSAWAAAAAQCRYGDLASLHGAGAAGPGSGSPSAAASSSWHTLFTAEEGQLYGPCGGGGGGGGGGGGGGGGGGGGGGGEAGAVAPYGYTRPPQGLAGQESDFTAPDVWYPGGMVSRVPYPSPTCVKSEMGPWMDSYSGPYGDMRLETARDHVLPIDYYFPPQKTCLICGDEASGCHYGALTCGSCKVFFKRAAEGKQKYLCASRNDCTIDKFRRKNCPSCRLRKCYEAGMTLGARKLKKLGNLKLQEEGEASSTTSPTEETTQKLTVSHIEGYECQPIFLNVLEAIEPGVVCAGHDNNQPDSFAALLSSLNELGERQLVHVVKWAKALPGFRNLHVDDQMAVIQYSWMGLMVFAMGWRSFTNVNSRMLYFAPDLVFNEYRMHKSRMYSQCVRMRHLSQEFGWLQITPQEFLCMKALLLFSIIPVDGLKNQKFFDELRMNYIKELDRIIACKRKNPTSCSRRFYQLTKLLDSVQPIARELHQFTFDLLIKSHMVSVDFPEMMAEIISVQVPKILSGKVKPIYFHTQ
Outline: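 Using 22Rv1 cells held in assay medium, we dosed compounds (100 uM maximum final, 1:4 serial, eight points, 0.5% DMSO at top) and recorded cell-electrode impedance; the 80 hr timepoint was analyzed against DMSO.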

[3] = test system: turtle Androgen Receptor (AR), gene 101947425; assay: ATG_trAR_XSP1: Attagene TRANS-FACTORIAL Multi-Species (XSP1) HepG2 Assay for turtle Androgen Receptor (AR) (AID 2283786)
Outline: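 Partial androgen stimulation is provided by 3 nM 6-alpha-fluorotestosterone in a multi-species trans-factorial panel expressing a turtle AR–GAL4 fusion in HepG2. After 24 h, reporter mRNA is measured by RT-PCR and capillary electrophoresis and fitted upward against DMSO.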

[4] = ATG_M_06_XSP1: Attagene TRANS-FACTORIAL Multi-Species (XSP1) HepG2 Assay for M06 Transcription Factor (Internal Marker) (AID 2283790)
Outline: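 This background-control readout tracks M06 reporter mRNA, measured by RT-PCR and capillary electrophoresis. HepG2 cells transiently carrying the GAL4-UAS reporter panel were dosed for 24 h with 3 nM 6-alpha-fluorotestosterone added for partial AR stimulation; increases were scored relative to DMSO.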

[5] = ATG_M_61_XSP1: Attagene TRANS-FACTORIAL Multi-Species (XSP1) HepG2 Assay for M61 Transcription Factor (Internal Marker) (AID 2283797)
Outline: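 Background-control readout: reporter transcripts measured by RT-PCR and capillary electrophoresis 24 h after dosing transiently transfected HepG2 multi-reporter cells, with 3 nM 6-alpha-fluorotestosterone present. Fitted in the positive direction relative to DMSO.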

AR (gene 367) [6] = molecular target: AR (gene 367) (UniProt P10275); assay: ACEA_AR_agonist_80hr: ACEA Biosciences xCELLigence Real-Time Cell Analysis on Androgen Receptor Agonism for Proliferation (AID 2283783);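 note: hits increase impedance growth signal above DMSO baseline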
Outline: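 Real-time cell-growth kinetics were recorded by electrode impedance in 22Rv1 cells exposed to test chemicals up to 100 uM final; the 80 h timepoint served as the readout, fitted upward relative to DMSO controls, in biological duplicate.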

[7] = ACEA_ER_AUC_viability: ACEA Biosciences xCELLigence Real-Time Cell Analysis on Estrogen Receptor Agonism for Viability (AID 2283782);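 note: hit means loss of impedance signal meaning reduced cell growth or viability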
Outline: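 Continuous-exposure impedance cell analysis uses T-47D cells in charcoal-stripped serum, eight 1:4 dilutions topping at 100 uM final, biological duplicate. Area under the growth curve at 80 h is fitted against DMSO baseline.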

[8] = molecular target: Estrogen receptor beta (Homo sapiens) (UniProt Q92731); assay: ATG_hERb_XSP1: Attagene TRANS-FACTORIAL Multi-Species (XSP1) HepG2 Assay for human Estrogen Receptor (ESR2) (AID 2283788)
Estrogen receptor beta (Homo sapiens), sequence (Q92731 whole entry, looked up, the tested form may be a part): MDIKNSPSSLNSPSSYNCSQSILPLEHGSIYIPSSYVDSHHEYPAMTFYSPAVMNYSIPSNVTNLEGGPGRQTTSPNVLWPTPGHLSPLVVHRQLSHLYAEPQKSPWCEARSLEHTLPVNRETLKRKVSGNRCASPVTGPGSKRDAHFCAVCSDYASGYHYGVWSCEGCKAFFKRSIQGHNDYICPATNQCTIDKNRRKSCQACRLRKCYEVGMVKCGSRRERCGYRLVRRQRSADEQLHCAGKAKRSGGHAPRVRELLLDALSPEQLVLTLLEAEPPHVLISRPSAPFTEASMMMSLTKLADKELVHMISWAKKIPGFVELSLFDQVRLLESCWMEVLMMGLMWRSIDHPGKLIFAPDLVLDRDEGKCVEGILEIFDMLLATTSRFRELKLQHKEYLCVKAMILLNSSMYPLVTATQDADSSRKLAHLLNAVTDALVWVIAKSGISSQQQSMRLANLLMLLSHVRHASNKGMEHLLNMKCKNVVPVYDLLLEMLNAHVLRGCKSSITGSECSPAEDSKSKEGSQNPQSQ
Outline: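 Multiplexed trans-activation in transfected HepG2: ERβ-Gal4 reporter transcripts after 24 h treatment, detected by RT-PCR plus capillary electrophoresis.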

[9] = molecular target: GAL4 Transcription Factor (Internal Marker), GAL4 (gene 855828) (UniProt P04386); assay: ATG_GAL4_XSP1: Attagene TRANS-FACTORIAL Multi-Species (XSP1) HepG2 Assay for GAL4 Transcription Factor (Internal Marker) (AID 2283789)
GAL4 Transcription Factor (Internal Marker), GAL4 (gene 855828), sequence (P04386 whole entry, looked up, the tested form may be a part): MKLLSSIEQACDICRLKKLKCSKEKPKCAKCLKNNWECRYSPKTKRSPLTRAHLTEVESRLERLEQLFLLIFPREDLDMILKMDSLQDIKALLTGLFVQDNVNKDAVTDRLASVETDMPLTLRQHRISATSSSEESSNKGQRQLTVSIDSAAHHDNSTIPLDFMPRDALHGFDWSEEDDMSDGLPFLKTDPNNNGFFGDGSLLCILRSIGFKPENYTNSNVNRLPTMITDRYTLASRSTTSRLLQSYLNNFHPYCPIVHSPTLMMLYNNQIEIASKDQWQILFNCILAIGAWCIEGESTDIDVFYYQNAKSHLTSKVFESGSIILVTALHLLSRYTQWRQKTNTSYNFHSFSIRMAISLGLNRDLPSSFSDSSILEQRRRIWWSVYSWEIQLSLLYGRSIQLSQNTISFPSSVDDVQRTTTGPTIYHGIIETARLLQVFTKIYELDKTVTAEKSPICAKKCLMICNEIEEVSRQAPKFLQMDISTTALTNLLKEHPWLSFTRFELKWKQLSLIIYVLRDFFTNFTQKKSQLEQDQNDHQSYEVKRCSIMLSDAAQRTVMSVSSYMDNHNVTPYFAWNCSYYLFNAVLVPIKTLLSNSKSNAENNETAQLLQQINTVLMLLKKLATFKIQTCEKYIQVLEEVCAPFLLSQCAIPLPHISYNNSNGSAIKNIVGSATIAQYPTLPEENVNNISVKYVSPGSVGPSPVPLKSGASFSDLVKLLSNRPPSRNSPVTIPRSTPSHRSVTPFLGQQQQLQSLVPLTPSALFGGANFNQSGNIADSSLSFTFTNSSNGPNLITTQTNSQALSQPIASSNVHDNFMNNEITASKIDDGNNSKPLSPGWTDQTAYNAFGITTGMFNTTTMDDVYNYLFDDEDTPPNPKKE
Outline: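 This background-control endpoint measures GAL4-driven reporter mRNA via RT-PCR and capillary electrophoresis of labelled fragments. Transiently transfected HepG2 cells were treated 24 h, with 3 nM 6-alpha-fluorotestosterone included, and gain-of-signal was fitted against DMSO.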

[10] = ATG_M_19_XSP1: Attagene TRANS-FACTORIAL Multi-Species (XSP1) HepG2 Assay for M19 Transcription Factor (Internal Marker) (AID 2283798)
Outline: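 Readout is reporter mRNA induction quantified via RT-PCR, 6-FAM labeling, HpaI digestion and capillary electrophoresis, fitted in the positive direction versus DMSO baseline. Transfected HepG2 cells exposed 24 h, medium including 3 nM 6-alpha-fluorotestosterone.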

Q: Which outcome [1] does the source give for `CCSC(=O)N(CC)C1CCCCC1` here?
A: inactive

Q: Which AC50 [1] does the source give for `CCC(=O)O[C@H]1CC[C@H]2[C@@H]3CCC4=CC(=O)CC[C@]4(C)[C@H]3CC[C@]12C` here?
A: 28.6 µM (active)

Q: For `Cc1ccccc1CO[C@@H]1C[C@@]2(C(C)C)CC[C@]1(C)O2`, which AC50 (AR (gene 367) [2]) is on record?
A: 76.6 µM (active)

Q: Which AC50 (AR (gene 367) [2]) does the source give for `CCOC(=O)C(O)(c1ccc(Cl)cc1)c1ccc(Cl)cc1` here?
A: 19.2 µM (active)

Q: Which results are given for `C[C@]12CCC(=O)C=C1CC[C@@H]1[C@@H]2CC[C@@]2(C)[C@H]1CC[C@]2(C)O`?
A: AC50 [3]: 0.0018 µM (active); outcome [4]: inactive; outcome [5]: inactive

Q: Which outcome (AR (gene 367) [6]) does the source give for `CCNc1nc(NC(C)C)nc(SC)n1` here?
A: inactive

Q: And the outcome [1]?
A: inactive

Q: And the outcome (AR (gene 367) [2])?
A: inactive

Q: For `O=C(N[C@H]1CN2CCC1CC2)c1cc2ccoc2cn1`, which outcome (AR (gene 367) [6]) is on record?
A: inactive

Q: What about the AC50 (AR (gene 367) [2]) of the same compound?
A: 33.1 µM (active)

Q: Which AC50 [7] does the source give for `NS(=O)(=O)C(F)(F)C(F)(F)C(F)(F)C(F)(F)C(F)(F)C(F)(F)C(F)(F)C(F)(F)F` here?
A: 77.8 µM (active) and 132 µM (active)

Q: And the AC50 (AR (gene 367) [2])?
A: 66.1 µM (active)

Q: Which AC50 [7] does the source give for `CC(C)(c1ccccc1)c1ccc(O)cc1` here?
A: 50 µM (active) and 24.3 µM (active) and 88.6 µM (active)

Q: And the AC50 [8]?
A: 227 nM (active)

Q: What about the outcome [9] of the same compound?
A: inactive

Q: And the outcome [10]?
A: inactive

Q: For `Cc1cc(O)ccc1Cl`, which outcome [1] is on record?
A: inactive

Q: Which AC50 [7] does the source give for `CCCCCCCCCC[N+](C)(C)CCCCCCCCCC` here?
A: 5.4 µM (active)

Q: What about the AC50 [1] of the same compound?
A: 2.5 µM (active)

Q: Which outcome [1] does the source give for `CCOCCOC(C)=O` here?
A: inactive

Q: Which AC50 [3] does the source give for `C[C@]12CCC(=O)C=C1CC[C@@H]1[C@@H]2CC[C@]2(C)C(=O)CC[C@@H]12` here?
A: 0.658 µM (active)

Q: What about the AC50 [8] of the same compound?
A: 16.4 nM (active) and 8 nM (active)

Q: What about the outcome [9] of the same compound?
A: inactive

Q: And the outcome [4]?
A: inactive

Q: And the outcome [5]?
A: inactive

Q: Which AC50 [7] does the source give for `Oc1ccc(C(c2ccc(O)cc2)(C(F)(F)F)C(F)(F)F)cc1` here?
A: 83.7 µM (active) and 72 µM (active) and 73.8 µM (active)

Q: And the outcome [1]?
A: inactive

Q: What about the outcome [9] of the same compound?
A: inactive

Q: And the outcome [4]?
A: inactive

Q: What about the outcome [5] of the same compound?
A: inactive

Q: Which outcome (AR (gene 367) [6]) does the source give for `C=CC(=O)NCNC(=O)C=C` here?
A: inactive

Q: What about the AC50 [1] of the same compound?
A: 50 µM (active)

Q: And the outcome (AR (gene 367) [2])?
A: inactive

Q: Which outcome [7] does the source give for `c1cc2ccc3cccc4ccc(c1)c2c34` here?
A: inactive

Q: And the AC50 (AR (gene 367) [2])?
A: 25.5 µM (active)

Q: Which outcome (AR (gene 367) [6]) does the source give for `CC(C)(O)C(=O)Nc1ccc([N+](=O)[O-])c(C(F)(F)F)c1` here?
A: inactive

Q: What about the outcome [4] of the same compound?
A: inactive

Q: What about the outcome [5] of the same compound?
A: inactive

Q: Which results are given for `O=C(NC(=O)c1c(F)cccc1F)Nc1cc(Cl)c(OC(F)(F)C(F)F)c(Cl)c1`?
A: outcome (AR (gene 367) [6]): inactive; AC50 (AR (gene 367) [2]): 50 µM (active)

Q: With `CCCCCCCCOC(=O)c1ccccc1C(=O)OCCCCCCCC` as the compound, how does the outcome (AR (gene 367) [6]) read?
A: inactive

Q: And the AC50 (AR (gene 367) [2])?
A: 50 µM (active)

Q: For `C=CC(N)=O`, which outcome [1] is on record?
A: inactive

Q: Which outcome [1] does the source give for `CO/C=C(/C(=O)OC)c1ccccc1COc1cccc(C(F)(F)F)n1` here?
A: inactive

Q: Which AC50 [1] does the source give for `C1CC2OC2CC1C1CO1` (configuration not stated) here?
A: 74.5 µM (active)

Q: For `Clc1ccc(C(c2ccccc2Cl)C(Cl)(Cl)Cl)cc1` (configuration not stated), which AC50 [7] is on record?
A: 42.8 µM (active) and 53.5 µM (active) and 50.9 µM (active)

Q: What about the AC50 [1] of the same compound?
A: 88.7 µM (active)

Q: And the outcome [8]?
A: inactive

Q: What about the outcome [9] of the same compound?
A: inactive

Q: What about the outcome [10] of the same compound?
A: inactive

Q: Which outcome [1] does the source give for `COS(=O)(=O)OC` here?
A: inactive

Q: For `CCC(C)c1cc([N+](=O)[O-])cc([N+](=O)[O-])c1O` (configuration not stated), which outcome [1] is on record?
A: inactive

Q: Which results are given for `c1ccc(-c2ccccc2)cc1`?
A: outcome [7]: inactive; outcome (AR (gene 367) [2]): inactive

Q: For `CC1=C2C[C@H]3[C@@H](CC=C4C[C@@H](O)CC[C@@]43C)[C@@H]2CC[C@]12O[C@@H]1C[C@H](C)CN[C@H]1[C@H]2C`, which outcome [7] is on record?
A: inactive

Q: And the outcome [1]?
A: inactive

Q: And the AC50 (AR (gene 367) [2])?
A: 80.8 µM (active)

Q: Which AC50 [1] does the source give for `Clc1ccc(C(Cl)(Cl)Cl)cc1` here?
A: 83.6 µM (active)

Q: What does the source list for `ClC1=C(Cl)[C@]2(Cl)[C@@H]3[C@H]4C[C@H]([C@@H]5O[C@H]45)[C@@H]3[C@@]1(Cl)C2(Cl)Cl`?
A: outcome [7]: inactive; AC50 [1]: 88.1 µM (active)

Q: With `O=NN(c1ccccc1)c1ccccc1` as the compound, how does the outcome [1] read?
A: inactive

Q: For `ClC(Cl)=C(c1ccc(Cl)cc1)c1ccc(Cl)cc1`, which AC50 [7] is on record?
A: 80.6 µM (active) and 29.5 µM (active) and 74.7 µM (active)

Q: What about the outcome [10] of the same compound?
A: inactive

Q: Which results are given for `CCCCCCOC(=O)c1ccccc1C(=O)OCCCCCC`?
A: outcome [7]: inactive; outcome [1]: inactive
